Assay results from the supplement of paper PMC12819154, “High-throughput peptide-centric local stability assay extends protein–ligand identification to membrane proteins, tissues and bacteria” (Nature Structural & Molecular Biology, 2025).

Each target was assayed with CN[C@@H]1C[C@H]2O[C@@](C)([C@@H]1OC)n1c3ccccc3c3c4c(c5c6ccccc6n2c5c31)C(=O)NC4 [staurosporine] (assay: log2 fold change of tryptic peptide abundance, ligand vs vehicle (limited proteolysis) (log2 ratio); higher = more trypsin-susceptible (destabilized)). Details: ligand concentration: 20 uM; sample: mouse liver crude lysate; replicate design: treated separately.

Chain of UniProt Q9QZL0 (Q9QZL0 whole entry): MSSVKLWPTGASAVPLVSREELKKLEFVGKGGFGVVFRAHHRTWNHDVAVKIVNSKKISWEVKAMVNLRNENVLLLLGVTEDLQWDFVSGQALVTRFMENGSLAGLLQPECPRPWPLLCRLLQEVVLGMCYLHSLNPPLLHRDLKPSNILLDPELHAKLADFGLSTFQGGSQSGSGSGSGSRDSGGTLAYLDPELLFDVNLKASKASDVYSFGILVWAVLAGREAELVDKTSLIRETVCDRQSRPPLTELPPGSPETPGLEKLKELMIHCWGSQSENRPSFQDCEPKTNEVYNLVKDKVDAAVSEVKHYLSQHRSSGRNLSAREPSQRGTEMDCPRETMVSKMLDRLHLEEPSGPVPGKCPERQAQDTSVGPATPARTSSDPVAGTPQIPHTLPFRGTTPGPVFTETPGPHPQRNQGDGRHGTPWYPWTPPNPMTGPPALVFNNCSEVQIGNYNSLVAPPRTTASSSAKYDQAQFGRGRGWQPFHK
Chain of UniProt P47811 (P47811 whole entry): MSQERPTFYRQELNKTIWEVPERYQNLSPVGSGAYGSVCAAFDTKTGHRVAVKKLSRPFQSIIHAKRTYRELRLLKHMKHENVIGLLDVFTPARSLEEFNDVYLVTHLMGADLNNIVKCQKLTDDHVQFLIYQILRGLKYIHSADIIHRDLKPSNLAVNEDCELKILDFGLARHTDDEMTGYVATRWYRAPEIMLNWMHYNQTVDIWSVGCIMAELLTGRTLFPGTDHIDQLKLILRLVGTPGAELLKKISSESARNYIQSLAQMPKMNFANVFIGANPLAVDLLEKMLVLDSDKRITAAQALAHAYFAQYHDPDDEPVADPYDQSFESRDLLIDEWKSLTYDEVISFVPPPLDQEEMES
Chain of UniProt Q91XF0 (Q91XF0 whole entry): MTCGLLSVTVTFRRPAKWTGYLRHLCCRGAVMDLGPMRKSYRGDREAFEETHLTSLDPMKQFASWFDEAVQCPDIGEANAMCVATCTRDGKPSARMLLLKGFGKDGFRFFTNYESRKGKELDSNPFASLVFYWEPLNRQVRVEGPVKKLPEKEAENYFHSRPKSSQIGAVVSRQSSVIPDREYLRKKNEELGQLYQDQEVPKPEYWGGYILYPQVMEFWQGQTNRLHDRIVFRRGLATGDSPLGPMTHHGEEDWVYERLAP
Chain of UniProt Q8R0Y8 (Q8R0Y8 whole entry): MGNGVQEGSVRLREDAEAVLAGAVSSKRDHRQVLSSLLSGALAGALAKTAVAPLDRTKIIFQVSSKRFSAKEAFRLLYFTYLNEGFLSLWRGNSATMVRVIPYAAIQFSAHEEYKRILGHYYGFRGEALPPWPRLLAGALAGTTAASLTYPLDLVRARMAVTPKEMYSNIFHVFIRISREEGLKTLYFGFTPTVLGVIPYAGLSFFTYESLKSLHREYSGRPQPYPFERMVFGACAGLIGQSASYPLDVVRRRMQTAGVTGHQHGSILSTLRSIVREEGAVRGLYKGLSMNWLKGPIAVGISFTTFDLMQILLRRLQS
Chain of UniProt Q9DCZ4 (Q9DCZ4 whole entry): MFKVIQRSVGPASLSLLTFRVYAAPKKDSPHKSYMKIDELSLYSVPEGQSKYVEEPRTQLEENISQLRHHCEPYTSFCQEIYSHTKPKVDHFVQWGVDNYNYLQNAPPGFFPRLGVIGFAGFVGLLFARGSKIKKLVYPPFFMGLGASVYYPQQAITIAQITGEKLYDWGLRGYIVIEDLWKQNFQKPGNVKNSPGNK
Chain of UniProt Q2NL51 (Q2NL51 whole entry): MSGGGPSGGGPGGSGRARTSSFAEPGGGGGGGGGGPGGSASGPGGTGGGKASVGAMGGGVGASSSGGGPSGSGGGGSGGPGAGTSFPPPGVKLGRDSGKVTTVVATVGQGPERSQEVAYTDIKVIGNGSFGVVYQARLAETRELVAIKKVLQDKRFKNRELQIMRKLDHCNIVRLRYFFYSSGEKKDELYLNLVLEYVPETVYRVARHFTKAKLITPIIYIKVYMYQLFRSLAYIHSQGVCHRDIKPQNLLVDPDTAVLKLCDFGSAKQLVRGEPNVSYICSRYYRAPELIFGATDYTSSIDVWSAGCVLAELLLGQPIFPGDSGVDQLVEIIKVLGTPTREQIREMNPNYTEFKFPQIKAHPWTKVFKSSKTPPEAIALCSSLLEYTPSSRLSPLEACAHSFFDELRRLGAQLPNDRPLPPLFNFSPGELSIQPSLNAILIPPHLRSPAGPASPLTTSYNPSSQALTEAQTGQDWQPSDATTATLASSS
Chain of UniProt Q8VDP6 (Q8VDP6 whole entry): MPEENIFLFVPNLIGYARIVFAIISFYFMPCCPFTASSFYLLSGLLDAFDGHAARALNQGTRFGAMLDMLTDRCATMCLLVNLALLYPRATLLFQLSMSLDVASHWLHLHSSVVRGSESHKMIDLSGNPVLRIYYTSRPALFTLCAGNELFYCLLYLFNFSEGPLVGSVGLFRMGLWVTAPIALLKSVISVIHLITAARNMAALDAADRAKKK
Chain of UniProt P08226 (P08226 whole entry): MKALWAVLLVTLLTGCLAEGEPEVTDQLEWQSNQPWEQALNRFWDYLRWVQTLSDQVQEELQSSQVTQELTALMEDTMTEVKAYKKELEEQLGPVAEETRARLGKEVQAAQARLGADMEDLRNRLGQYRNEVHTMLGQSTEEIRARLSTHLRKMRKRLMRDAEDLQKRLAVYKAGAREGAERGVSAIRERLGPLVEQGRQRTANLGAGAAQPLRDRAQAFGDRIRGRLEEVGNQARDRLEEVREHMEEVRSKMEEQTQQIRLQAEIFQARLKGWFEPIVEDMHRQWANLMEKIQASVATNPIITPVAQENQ
Chain of UniProt P24549 (P24549 whole entry): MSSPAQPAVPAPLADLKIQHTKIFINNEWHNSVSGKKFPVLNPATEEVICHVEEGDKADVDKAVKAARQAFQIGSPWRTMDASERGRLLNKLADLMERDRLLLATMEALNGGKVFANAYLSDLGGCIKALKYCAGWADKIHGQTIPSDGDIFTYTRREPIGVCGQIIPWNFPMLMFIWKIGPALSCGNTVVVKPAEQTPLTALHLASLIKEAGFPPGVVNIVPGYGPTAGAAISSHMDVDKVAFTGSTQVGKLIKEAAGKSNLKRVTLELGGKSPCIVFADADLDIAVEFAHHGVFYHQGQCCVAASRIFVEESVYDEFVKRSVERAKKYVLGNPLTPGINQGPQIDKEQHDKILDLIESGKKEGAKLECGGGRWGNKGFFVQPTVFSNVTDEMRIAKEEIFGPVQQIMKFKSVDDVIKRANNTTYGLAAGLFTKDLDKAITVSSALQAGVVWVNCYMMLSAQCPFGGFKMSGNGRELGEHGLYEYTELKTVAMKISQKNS
Chain of UniProt P36552 (P36552 whole entry): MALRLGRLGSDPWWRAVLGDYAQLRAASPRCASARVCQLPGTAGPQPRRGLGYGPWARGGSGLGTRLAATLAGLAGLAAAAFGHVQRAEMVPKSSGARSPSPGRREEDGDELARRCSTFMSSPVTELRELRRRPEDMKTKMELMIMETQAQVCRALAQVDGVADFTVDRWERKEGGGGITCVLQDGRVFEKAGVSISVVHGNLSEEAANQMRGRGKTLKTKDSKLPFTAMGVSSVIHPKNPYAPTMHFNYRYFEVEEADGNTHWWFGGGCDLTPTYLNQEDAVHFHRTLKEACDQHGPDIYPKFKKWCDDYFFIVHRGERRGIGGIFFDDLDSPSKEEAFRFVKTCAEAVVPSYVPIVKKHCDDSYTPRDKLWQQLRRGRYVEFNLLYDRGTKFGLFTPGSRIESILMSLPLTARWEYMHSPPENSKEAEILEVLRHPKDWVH
Chain of UniProt P16331 (P16331 whole entry): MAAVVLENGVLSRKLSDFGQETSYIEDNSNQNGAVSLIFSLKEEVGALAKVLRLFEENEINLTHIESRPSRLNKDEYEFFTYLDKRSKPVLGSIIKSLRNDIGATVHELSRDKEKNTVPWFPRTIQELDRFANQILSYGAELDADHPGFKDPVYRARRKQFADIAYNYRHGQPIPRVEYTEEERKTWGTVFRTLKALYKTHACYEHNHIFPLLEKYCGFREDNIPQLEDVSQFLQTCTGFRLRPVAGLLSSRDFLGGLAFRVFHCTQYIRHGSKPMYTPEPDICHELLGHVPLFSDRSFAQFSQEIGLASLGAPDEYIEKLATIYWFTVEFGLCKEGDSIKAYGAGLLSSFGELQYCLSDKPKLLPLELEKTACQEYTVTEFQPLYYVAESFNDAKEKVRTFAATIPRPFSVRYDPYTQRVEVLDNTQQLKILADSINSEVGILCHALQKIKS
Chain of UniProt Q91V04 (Q91V04 whole entry): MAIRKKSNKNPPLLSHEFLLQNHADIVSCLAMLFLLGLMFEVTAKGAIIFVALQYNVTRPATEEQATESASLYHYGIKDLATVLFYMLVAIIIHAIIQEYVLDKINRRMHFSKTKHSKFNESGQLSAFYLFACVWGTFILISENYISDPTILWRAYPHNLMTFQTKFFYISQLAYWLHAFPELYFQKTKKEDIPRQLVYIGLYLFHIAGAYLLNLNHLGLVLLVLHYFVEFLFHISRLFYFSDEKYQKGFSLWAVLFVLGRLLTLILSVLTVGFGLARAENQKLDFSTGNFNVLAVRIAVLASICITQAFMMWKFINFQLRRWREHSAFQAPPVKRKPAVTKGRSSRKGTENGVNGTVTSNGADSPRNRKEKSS
Chain of UniProt Q8C4X2 (Q8C4X2 whole entry): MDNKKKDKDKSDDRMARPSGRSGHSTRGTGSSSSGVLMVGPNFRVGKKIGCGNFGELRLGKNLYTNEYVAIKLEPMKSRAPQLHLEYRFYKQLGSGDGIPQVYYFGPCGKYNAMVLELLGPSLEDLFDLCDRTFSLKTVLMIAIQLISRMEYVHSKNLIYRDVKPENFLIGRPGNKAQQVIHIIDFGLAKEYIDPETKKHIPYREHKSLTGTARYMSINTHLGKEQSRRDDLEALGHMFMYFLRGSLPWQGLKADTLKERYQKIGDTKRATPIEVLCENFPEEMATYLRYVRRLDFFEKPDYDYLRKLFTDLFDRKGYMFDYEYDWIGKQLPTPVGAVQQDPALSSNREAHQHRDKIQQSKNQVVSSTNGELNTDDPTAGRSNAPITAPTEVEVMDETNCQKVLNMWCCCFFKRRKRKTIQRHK

Target | log2 fold change
UniProt Q99PV0 (peptide sequence: VESHFDLELR, peptide start residue: 677) | 0.478
UniProt Q2NL51 (peptide sequence: LCDFGSAK, peptide start residue: 198) | -4.01
UniProt P36552 (peptide sequence: NPYAPTMHFNYR, peptide start residue: 240) | -0.601
UniProt O88451 (peptide sequence: LWDQTSSEVK, peptide start residue: 225) | -0.709
UniProt Q91XF0 (peptide sequence: SSQIGAVVSR, peptide start residue: 164) | 1.44
UniProt Q9DCZ4 (peptide sequence: TQLEENISQLR, peptide start residue: 58) | 0.253
UniProt Q91V04 (peptide sequence: EHSAFQAPPVKR, peptide start residue: 325) | 3.7
UniProt Q9QZL0 (peptide sequence: DLKPSNILLDPELHAK, peptide start residue: 143) | -1.1
UniProt P24604 (peptide sequence: ELGSGLFGVVR, peptide start residue: 374) | -0.989
UniProt P24549 (peptide sequence: SVDDVIKR, peptide start residue: 413) | -0.205
UniProt Q8BK48 (peptide sequence: DFRPPYVK, peptide start residue: 447) | -1.1
UniProt Q9R257 (peptide sequence: FATVEVTDKPVDEALR, peptide start residue: 41) | -0.672
UniProt O35099 (peptide sequence: YLHDNQIVHR, peptide start residue: 800) | -3.12
UniProt P09813 (peptide sequence: THEQLTPLVR, peptide start residue: 68) | 0.46
UniProt Q99MK8 (peptide sequence: DLKPANILLDEHGHVR, peptide start residue: 317) | -0.735
UniProt Q8BW96 (peptide sequence: IMISDFGLSK, peptide start residue: 161) | -1.32

Target | log2 fold change
UniProt P08226 (peptide sequence: LQAEIFQAR, peptide start residue: 262) | 0.428
UniProt P18654 (peptide sequence: GAMAATYSALNR, peptide start residue: 701) | 0.612
UniProt P47809 (peptide sequence: ISPEQHWDFTAEDLK, peptide start residue: 87) | -0.533
UniProt P47811 (peptide sequence: NYIQSLAQMPK, peptide start residue: 257) | 0.32
UniProt Q9QZ05 (peptide sequence: DLKPVNIFLDSDDHVK, peptide start residue: 846) | -1.48
UniProt Q91XD8 (peptide sequence: LQALQPSDLGPR, peptide start residue: 75) | -0.916
UniProt Q91YH5 (peptide sequence: ALASVLLQDHIR, peptide start residue: 45) | 0.309
UniProt Q9JM62 (peptide sequence: NVATEALGALEAR, peptide start residue: 16) | 0.439
UniProt Q8VDP6 (peptide sequence: MIDLSGNPVLR, peptide start residue: 122) | 0.341
UniProt Q91VF2 (peptide sequence: TSNMENIK, peptide start residue: 105) | 0.598
UniProt Q8C4X2 (peptide sequence: DVKPENFLIGRPGNK, peptide start residue: 162) | -1.22
UniProt P16331 (peptide sequence: RKQFADIAYNYR, peptide start residue: 158) | -0.336
UniProt Q8R0Y8 (peptide sequence: MQTAGVTGHQHGSILSTLR, peptide start residue: 254) | 0.401
UniProt Q9WV55 (peptide sequence: KVAHSDKPGSTSAVSFR, peptide start residue: 205) | 0.313
UniProt P27659 (peptide sequence: LLPLRQKK, peptide start residue: 170) | -0.616
